High-throughput results as filed in PubChem.
Sampled rows, rich in hits. Any-hit rate of the full collection: about 3.6%.
NTMT1 inhibitor – NTMT1 methyltransferase inhibition; Q9BV86; NTMT1 MTase-Glo SAH luminescence, purified enzyme; Potency, µM (doses to about 114 µM), most hits filed as inhibitors; actives 2.5% (n = 59,000); AID 1645870; further: nearly all actives have a fitted effect of over 65% in size
OvCa metastasis – ovarian cancer metastasis inhibition, 3D TME model; SKOV3ip1-GFP adhesion/invasion on 3D omental model, fluorescence; Potency, µM (titrated, usually from 45.8 µM), most hits filed as inhibitors; actives 0.1% (n = 46,000); further: nearly all actives have a fitted effect of over 65% in size
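A 3D layer of primary human omental fibroblasts, mesothelial cells, fibronectin and collagen I, grown 48 hr, received SKOV3ip1-GFP cells in serum-free medium plus compounds at 0.36-46 umol/L. After 2 hr RT and 16 hr 37 C, fixed adherent GFP cells were counted; normalized to DMSO and tomatine.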
S16 F2sN tox – S16 Schwann cell cytotoxicity | S16 Pmp22-F2sN Schwann cells viability, CellTiter-Glo, 24 h | Potency, µM (highest dose often 57.5 µM), hits mostly cytotoxic | actives 0.48% (n = 43,000); further: nearly all actives have a fitted effect of over 65% in size
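Used to flag compounds lowering reporter output through toxicity, this quantitative HTS measures ATP-based CellTiter-Glo luminescence in S16 Pmp22-F2sN Schwann cells after 24 h compound exposure at 37C.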
PMP22 txn – modulators of PMP22 gene transcription in S16 Schwann cells; S16 Pmp22-F2sN Schwann cells (luciferase reporters placed in the Pmp22 gene), FLuc/NLuc coincidence luminescence, 24 h; Potency, µM (series often up to 57.5 µM), actives largely listed as inhibitors; actives 2% (n = 43,000); active means clear falling dose curves in both reporters; inconclusive means both reporters move, but less clearly or upward; inactive means either reporter flat; the % is the NLuc reporter signal
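Schwann cells carrying the coincidence reporter were exposed to library compounds for 24 h at 37C, then lysed and read for FLuc and, after quenching, NLuc luminescence on a CCD imager.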
GALC G270D act – galactocerebrosidase G270D activity enhancement, cell-based. P54803. 145M-Twi-hGALC-G270D cells (Twitcher mouse brain line with human GALC G270D), HMU-beta-Gal fluorescence, 48 h. Potency, µM (titrated, usually from 57.5 µM), actives largely listed as activators. actives 0.1% (n = 45,000). AID 1159614; further: nearly all actives have a fitted effect of over 65% in size
Target sequence (P54803 whole entry G286D): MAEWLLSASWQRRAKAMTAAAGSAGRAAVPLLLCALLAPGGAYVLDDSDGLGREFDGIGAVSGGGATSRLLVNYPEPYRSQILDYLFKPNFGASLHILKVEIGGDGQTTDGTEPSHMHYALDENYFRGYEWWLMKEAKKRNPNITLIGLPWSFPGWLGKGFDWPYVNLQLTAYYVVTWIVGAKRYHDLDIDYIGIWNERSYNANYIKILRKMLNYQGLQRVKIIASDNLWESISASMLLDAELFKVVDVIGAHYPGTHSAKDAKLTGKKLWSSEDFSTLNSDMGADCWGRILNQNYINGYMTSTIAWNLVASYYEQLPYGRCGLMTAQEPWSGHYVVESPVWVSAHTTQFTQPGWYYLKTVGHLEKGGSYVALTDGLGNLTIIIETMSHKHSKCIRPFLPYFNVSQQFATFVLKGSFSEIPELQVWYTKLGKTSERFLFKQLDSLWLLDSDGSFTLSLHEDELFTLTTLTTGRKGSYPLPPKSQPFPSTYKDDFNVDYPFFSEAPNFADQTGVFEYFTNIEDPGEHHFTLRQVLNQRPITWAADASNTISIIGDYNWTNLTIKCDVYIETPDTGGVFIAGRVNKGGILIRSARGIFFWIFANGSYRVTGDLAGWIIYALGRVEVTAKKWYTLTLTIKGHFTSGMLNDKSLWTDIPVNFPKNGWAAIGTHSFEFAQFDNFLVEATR
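Fluorogenic HMU-b-Gal hydrolysis (0.1 mM final, pH 5.2 citrate-phosphate with 1 mg/mL sodium taurocholate; carbonate stop buffer) measures mutant GALC activity after compound treatment of live 145M-Twi Twitcher brain cells stably carrying human GALC-G270D, with wild-type GALC line alongside; activation sought.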
pS6 MEF inh – reduces mTORC1 signaling in Tsc2 and p53 null MEF cells. Potency, µM (series often up to 38.3 µM), actives largely listed as inhibitors. actives 0.78% (n = 44,000). AID 493208. Tsc2-/- p53-/- MEF, phospho-rpS6 immunofluorescence/PI, 24 h; further: nearly all actives have a fitted effect of over 50% in size
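Tsc2-/-, p53-/- mouse embryonic fibroblasts (empty-vector line) exposed to compound 24 hrs at 37 C, fixed, immunostained for phospho-rpS6 and counterstained with propidium iodide. Acumen laser scanning gives % positive cells from Alexa 488/PI ratio, thresholded using 7.5 nM rapamycin; PI count gives viability.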
Each line names hits and unclear results; the compound was inactive in the other large screens. Unless noted, the call rests on the fitted dose curve; in most records, active means well fitted curve in the direction sought with a large enough effect; inconclusive means small, poorly fitted or top-dose-only effect, or another doubt; inactive means no such curve, though single readings can be large; an effect the other way counts as inactive or inconclusive.

O=C(NCc1ccccc1F)C(=O)NCC(c1ccco1)S(=O)(=O)c1cccs1 (stereo not given)	none
Cc1cc(N2CCCCC2)nc2ccc(NC(=O)c3ccc(F)cc3)cc12	none
COc1ccc(Cn2c(CO)cnc2SCc2ccc(F)cc2)cc1	NTMT1 inhibitor 89µM, PMP22 txn inconclusive
O=C(c1ccc(C=Cc2n[nH]c3ccccc23)cc1)N1CCNCC1	none (no result: S16 F2sN tox, PMP22 txn, GALC G270D act, pS6 MEF inh)
O=C1CCCC2=C1C(c1ccncc1Cl)N=C(Nc1nc3ccccc3o1)N2 (stereo not given)	none (no result: OvCa metastasis, S16 F2sN tox, PMP22 txn, GALC G270D act, pS6 MEF inh)
CCOc1ccc(CNC(=O)c2ccc(Sc3ccc(Cl)cc3)c(NC(C)=O)c2)cc1OC	NTMT1 inhibitor 89µM
CO[C@H]1C[C@@H]2CC[C@@H](C)[C@@](O)(O2)C(=O)C(=O)N2CCCC[C@H]2C(=O)O[C@H]([C@@H](C)C[C@@H]2CC[C@@H](O)[C@H](OC)C2)CC(=O)[C@H](C)/C=C(\C)[C@@H](O)[C@@H](OC)C(=O)[C@H](C)C[C@H](C)/C=C/C=C/C=C/1C	none (no result: OvCa metastasis, S16 F2sN tox, PMP22 txn, GALC G270D act, pS6 MEF inh)
Cc1ccc(C(=O)Nc2cc3cc(Cl)ccc3oc2=O)cc1	PMP22 txn 6.5µM
Cc1nnc(NC(=O)C(=O)c2cc(C)n(-c3ccc(C)c(C)c3)c2C)s1	S16 F2sN tox inconclusive, PMP22 txn 2.9µM
Cc1noc(C)c1-c1ccc2ncnc(NCc3ccc(F)cc3)c2c1	none (no result: OvCa metastasis, S16 F2sN tox, PMP22 txn, GALC G270D act, pS6 MEF inh)
Cc1ccc(OCCn2c(CCNC(=O)COc3ccccc3Br)nc3ccccc32)cc1	none (no result: OvCa metastasis, S16 F2sN tox, PMP22 txn, GALC G270D act, pS6 MEF inh)
Cc1ccc([S+](=O)([O-])n2cc(-c3ccc(-c4ccccc4)cc3)c3ccccc32)cc1	none (no result: OvCa metastasis, S16 F2sN tox, PMP22 txn, GALC G270D act, pS6 MEF inh)
Cc1ccc(NS(=O)(=O)c2ccc3c(c2)C2C=CCC2C(c2ccc(C(=O)O)cc2)N3)cc1C (stereo not given)	NTMT1 inhibitor 25µM (no result: OvCa metastasis, S16 F2sN tox, PMP22 txn, GALC G270D act, pS6 MEF inh)
O=S(=O)(NCC(c1ccco1)S(=O)(=O)c1cccs1)c1ccc(F)c(C(F)(F)F)c1 (stereo not given)	S16 F2sN tox 2.5µM, PMP22 txn 7.3µM
COc1ccc(C(=O)Nc2cc3cc(Cl)ccc3oc2=O)cc1OC	none
CC1(C)OC2=C(C(=O)c3ccccc3C2=O)[C@H](NCc2ccccc2)[C@@H]1O	none (no result: OvCa metastasis, S16 F2sN tox, PMP22 txn, GALC G270D act, pS6 MEF inh)
O=C(Nc1ccc2oc(-c3cccnc3)nc2c1)c1ccc(-c2ccccc2)o1	NTMT1 inhibitor inconclusive
COc1cccc(C2c3c(ncn(-c4ccccc4C#N)c3=N)Oc3ccc4ccccc4c32)c1 (stereo not given)	NTMT1 inhibitor 79µM (no result: OvCa metastasis, S16 F2sN tox, PMP22 txn, GALC G270D act, pS6 MEF inh)
CCc1ccc(OCC(=O)Nc2ccc3oc(-c4ccc(OC)cc4)nc3c2)cc1	pS6 MEF inh 13µM
CCCCc1ccc(C(=O)Nc2ccc3nc(N4CCN(CC)CC4)cc(C)c3c2)cc1	S16 F2sN tox inconclusive, PMP22 txn inconclusive, pS6 MEF inh 2.1µM
C=C(C)C(=O)O[C@H]1C[C@@](C)(O)C2(O)CCC(C)(/C=C3/OC(=O)C(COC)=C31)O2 (stereo not given in full)	none (no result: OvCa metastasis, S16 F2sN tox, PMP22 txn, GALC G270D act, pS6 MEF inh)
CCN1CCN(c2cc(C)c3cc(NC(=O)c4cc(OC)cc(OC)c4)ccc3n2)CC1	NTMT1 inhibitor inconclusive, OvCa metastasis inconclusive, S16 F2sN tox inconclusive, PMP22 txn inconclusive, pS6 MEF inh 13µM
CCOc1ccc(-c2nonc2NC(=O)c2oc3cc(Br)ccc3c2C)cc1	S16 F2sN tox inconclusive, PMP22 txn 9.5µM
CCOC(=O)c1cnc2ccc(C)cc2c1NCCc1ccc(OC)c(OC)c1	none
CC(C)(C)c1ccc(C(=O)NCC(c2cccs2)S(=O)(=O)c2ccccc2)cc1 (stereo not given)	S16 F2sN tox inconclusive, PMP22 txn inconclusive
O=C(Nc1ccc2oc(-c3cccnc3)nc2c1)c1ccc(-c2ccc(OC(F)(F)F)cc2)o1	NTMT1 inhibitor 50µM, S16 F2sN tox inconclusive
COc1ccc(F)cc1S(=O)(=O)NCC(c1ccco1)S(=O)(=O)c1ccc(F)cc1 (stereo not given)	S16 F2sN tox 16µM, PMP22 txn 19µM
